Bioassay records (PubChem)
HPGD block = qHTS Assay for Inhibitors of HPGD (15-Hydroxyprostaglandin Dehydrogenase) | 15-hydroxyprostaglandin dehydrogenase [NAD(+)] (Homo sapiens), P15428 | purified HPGD, NADH fluorescence kinetic, PGE2 substrate | Potency, µM, for inactives: at the top dose activity change, negative = inhibition, usual class: inhibitors | 150,000 compounds, 4.3% hits | AID 894, 2007; active means well fitted inhibition curve with a large enough effect, not every such curve was filed as active; inconclusive means small, poorly fitted or top-dose-only effect, or another doubt; inactive means no such curve, though single readings can be large or run the other way
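NADH formation kinetics: reaction with 30 uM PGE2 and 1 mM NAD+ (final), 20 nM enzyme, Tris-HCl pH 8 with Tween 20, after 15 min compound preincubation at room temperature. Fluorescence change, last versus first of five reads.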
ALDH1A1 block = qHTS Assay for Inhibitors of Aldehyde Dehydrogenase 1 (ALDH1A1). Aldehyde dehydrogenase 1A1 (Homo sapiens), P00352. Purified ALDH1A1, NADH fluorescence, propionaldehyde substrate. Potency, µM (doses to about 75.3 µM), for the others: top-dose activity, negative = inhibition, hits mostly inhibitors. 220,000 compounds, 7.3% hits. AID 1030, 2008; active means well fitted inhibition curve with a large enough effect, not every such curve was filed as active; inconclusive means small, poorly fitted or top-dose-only effect, or another doubt; inactive means no such curve, though single readings can be large or run the other way;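 further: plate controls were no enzyme wells and a reference inhibitor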
Target sequence (P00352 whole entry, looked up): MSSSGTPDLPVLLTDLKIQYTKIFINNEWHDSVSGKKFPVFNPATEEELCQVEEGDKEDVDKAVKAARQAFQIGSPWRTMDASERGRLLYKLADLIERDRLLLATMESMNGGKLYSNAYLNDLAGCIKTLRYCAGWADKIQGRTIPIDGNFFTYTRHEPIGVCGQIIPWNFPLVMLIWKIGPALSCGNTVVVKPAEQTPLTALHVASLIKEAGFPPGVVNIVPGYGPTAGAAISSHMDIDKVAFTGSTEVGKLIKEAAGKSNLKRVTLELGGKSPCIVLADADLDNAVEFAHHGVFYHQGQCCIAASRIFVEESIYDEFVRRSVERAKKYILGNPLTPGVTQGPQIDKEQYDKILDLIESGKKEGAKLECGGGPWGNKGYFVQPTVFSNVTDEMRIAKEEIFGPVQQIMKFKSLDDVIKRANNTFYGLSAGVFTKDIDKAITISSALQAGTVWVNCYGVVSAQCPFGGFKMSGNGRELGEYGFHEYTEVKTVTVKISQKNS
IMPase Li inh = qHTS Assay for Identifying the Cell-Membrane Permeable IMPase Inhibitors: Potentiation with Lithium; Potency, µM (highest dose often 59.4 µM), for inactives: at the highest dose activity, negative = IMPase inhibition, actives largely listed as inhibitors; AID 1457, 2008; 210,000 compounds, 0.35% hits; CHO-M1 cells, IP1 TR-FRET (IP-One), carbachol + lithium;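 further: IP1 builds up when IMPase is blocked and the TR-FRET signal falls; plate controls were basal vehicle for no effect and high inhibitor control for full effect; nearly all actives have a fitted effect of over 50% in size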
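IP1 accumulation measured by competitive TR-FRET in lysed CHO-M1 cells after 30 min compound exposure at 37C, with a small lithium addition to potentiate weak responses. Hill-equation AC50 from ratio and donor-channel data.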
LMNA splice mod = qHTS Assay for Modulators of Lamin A Splicing; HeLa LMNA splicing GFP/RFP minigene ratio, 48 h; Potency, µM (top dose mostly 46.1 µM), for inactives: at the top dose ratio change, negative = inhibition, usual class: inhibitors; 200,000 compounds, 0.01% hits; AID 1487, 2009; active means well fitted inhibition curve with a large enough effect in the signal ratio, with a control signal flat, not every such curve was filed as active; inconclusive means small, poorly fitted or top-dose-only effect, or effect the other way, or a change in a side signal; the % refers to the signal ratio
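Read-out is the ratio of GFP to DsRed2 object intensity, acquired by 488 nm laser-scanning cytometry on HeLa lamin A-EGFP minigene reporter cells. Compound incubation 48 hrs at 37 °C in Opti-MEM with 2% FBS; DMSO 0.5% final.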
Luc counter = Counterscreen for Luciferase (Kinase-Glo TM) Inhibition; Potency, µM (series often up to 38.3 µM), for inactives: top-dose activity change, negative = inhibition, usual class: inhibitors; Luciferin 4-monooxygenase (Photuris pensylvanica), Q27757; 200,000 compounds, 0.28% hits; Kinase-Glo luciferase, ATP luminescence, 8 min; further: nearly all actives have a fitted effect of over 60% in size
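Kinase-Glo luciferase light output from ATP and luciferin was measured with 10 uM ATP, within the enzyme's linear range. Buffer: 50 mM imidazole pH 7.2, 50 mM KCl, 7 mM MgCl2, 0.01% Tween 20, 0.05% BSA; luminescence read after 8 min at ambient temperature.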
* = called active by the depositor; u = inconclusive; x = no result shown; [ ] = remark or other dose. Rows were chosen to be rich in hits. Some 9% of all compounds tested hit in one or more screens of this group. Unless noted, the call rests on the fitted dose curve; in most records, active means well fitted curve in the direction sought with a large enough effect; inconclusive means small, poorly fitted or top-dose-only effect, or another doubt; inactive means no such curve, though single readings can be large; an effect the other way counts as inactive or inconclusive. Unless noted, on the % scale 0 is the no-effect control and ±100 the full control effect; potency means the concentration at half of the fitted maximal effect.

SMILES	HPGD block	ALDH1A1 block	IMPase Li inh	LMNA splice mod	Luc counter
COc1ccc(CNc2ncncc2-c2c(C)noc2C)c(OC)c1	x	11.8%	3.2%	-3.7%	x
Cc1cc(C(=O)O)ccc1-n1c(C)cc(C=C2C(=O)c3ccccc3C2=O)c1C	x	10µM*	4.0%	x	x
O=C(Cn1c(S(=O)(=O)Cc2ccccc2)nc2ccccc21)N1CCCCC1	-17.9%	25.1µM*	13.0%[38.3 µM]	-12.9%	5.6%
O=S(=O)(Cc1ccccc1)N1CCC(c2nc(-c3cccs3)no2)CC1	-9.2%	-6.6%	-1.0%[38.3 µM]	-4.8%	-1.4%
CC1(C)CC(=O)/C(=C\c2cccc([N+](=O)[O-])c2)C(C)(C)N1	-7.0%	-7.9%	2.8%	u	4.1%
COc1ccc(NC2=CC(c3ccc(OC)c(OC)c3)N(c3ccc(OC)cc3)C2=O)cc1 (stereo not drawn)	u	14.1µM*	-4.3%	u	0.1%
COC(=O)CNc1nc(C2CC2)nc2c1nnn2Cc1ccccc1Cl	1.4%	1.58µM*	1.7%	-8.1%	1.3%
COc1ccccc1CNC(=O)CSc1nc(N)c(C#N)c(-c2cccs2)c1C#N	u	25.1%	3.55µM*	16.0%	0.0%
CC(C(=O)O)N1C(=O)/C(=C/C=C/c2ccco2)SC1=S (stereo not drawn)	15.8µM*	-16.1%	-3.5%[38.3 µM]	-7.6%	-3.4%
Cc1cc(C(=O)Nc2ccc3c(c2)OCCO3)co1	-23.9%	3.6%	x	8.8%	-16.9%
CCCN(/C=N/c1sc2c(c1C#N)CCCCC2)CCC	-16.1%	u	9.2%[38.3 µM]	8.9%	-1.8%
Cc1ccccc1OCC(=O)NCC(c1ccc(Cl)cc1)N1CCOCC1 (stereo not drawn)	x	x	x	-5.5%[46 µM]	x
CN(c1ccccc1)S(=O)(=O)c1cccc(C(=O)NCCc2ccc(O)c(O)c2)c1	x	28.2µM*	10.2%	-23.7%[46 µM]	6.5%
CN(Cc1ccccc1)C(=S)NC(=O)c1ccc(-c2ccccc2)cc1	14.1µM*	u	10µM*	-4.4%	-0.6%
O=c1cc(-c2ccccc2O)oc2c(O)c(O)ccc12	10µM*	2.51µM*	8.1%	x	-4.2%
CC1CCN(S(=O)(=O)c2ccc3c(c2)N(CC(=O)NC(C)C)C(=O)CO3)CC1	x	x	x	-0.9%[46 µM]	x
O=C(OCC(=O)N1c2ccccc2Sc2ccccc21)c1ccc[n+]([O-])c1	x	23.8µM*	-1.5%	-1.5%[46 µM]	-4.5%
CC(C)NC(=O)c1cc2c(s1)CCCC2	22.4µM*	u	-5.5%	-4.2%	-21.1%
CCOC(=O)C1OC1C(=O)NC(CC(C)C)C(=O)NCCC(C)C (stereo not drawn)	x	0.6%	6.5%	x	x
O=C(OCc1ccco1)c1ccc(S(=O)(=O)N2CCCCC2)cc1	-16.3%	28.2µM*	15.4%[38.3 µM]	-6.5%	2.1%
CCc1ccc(NC(=S)Nc2cc(C(=O)O)ccc2N2CC3CC(C2)c2cccc(=O)n2C3)cc1 (stereo not drawn)	x	17.8µM*	-3.6%	8.0%[9.22 µM]	0.8%
C[C@]12CCC(=O)C=C1CCC1C2C(O)C[C@]2(C)C1CC[C@]2(O)C(=O)COC(=O)CCC(=O)O (stereo partly drawn)	-10.7%	-8.3%	10.6%	x	-2.7%
CC(C)=CCC/C(C)=C/CC/C(C)=C/CSCC(=O)O	-11.9%	-0.4%	3.2%	x	0.9%
CCOC(=O)C1C(=O)NC(SCC(=O)OC)=C(C#N)C1c1ccccc1OCC (stereo not drawn)	-7.6%	14.4%	-8.7%[38.3 µM]	-0.9%	-2.4%
Cc1cccc(NC(=O)/C(=C\c2ccc([N+](=O)[O-])o2)NC(=O)c2ccc(Cl)cc2)c1	-27.6%	4.47µM*	7.8%	u	-1.3%
NC(=O)c1cccc([N+](=O)[O-])c1	0.2%	-0.2%	-11.5%	x	x
CNC(=S)Nc1ccc(-c2nc3ccc(C)cc3s2)cc1	x	u	-10.6%	u	-1.8%
CSC(=NNC(=O)c1ccc(O)cc1)SC	15.8µM*	-9.2%	9.3%[38.3 µM]	12.2%	u
CCOC(=O)CSc1nnc(-c2cc(OC)c(OC)c(OC)c2)o1	x	1.2%	6.2%	u	3.2%
